In PubChem BioAssay AID504850 (National Center for Advancing Translational Sciences (NCATS), 2011) one finds Potency data, which are given here for 91 compounds.

The campaign covered roughly 2,300 compounds. About 1,200 (52%) were called active. Inconclusive results (about 34%) are left out. The call rests on the fitted dose curve; in most records, active means well fitted inhibition curve with a large enough effect; inconclusive means small, poorly fitted or top-dose-only effect, or effect the other way; inactive means no such curve, though single readings can be large or run the other way. So high a share suggests a set chosen from earlier hits. This is one part of the list.
Potency means the concentration at half of the fitted maximal effect.

The test in a line: Confirmation screen for delayed death inhibitors of the malarial parasite plastid, 48 hour incubation. Further: nearly all actives have a fitted effect of over 65% in size. The note with it: P. falciparum-infected erythrocytes, luciferase growth; series mostly up to 28.7 µM. The method in brief: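 Single-generation (48 h, 37 C) exposure of integrated firefly luciferase-reporter P. falciparum in red cells, 0.1% parasitemia at 2% hematocrit, Albumax-supplemented RPMI. Falling luciferase signal marks parasite growth inhibition.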
Take `COC(=O)C1=CN(Cc2ccc(F)cc2)C=C(C(=O)OC)C1c1ccc(O)c(OC)c1`: the Potency is 11.2 µM (active). Turning to `O=C1/C(=C/c2ccc(Cl)cc2)SC(=S)N1CCC(=O)N1CCCCC1CCO` (stereo unspecified), the Potency is 15.8 µM (active).

As for `Cn1cc([N+](=O)[O-])c(C(=O)Nc2ccc(C3CCCCC3)cc2)n1`, the Potency entry was “inactive”. For `Cc1ccc2c(c1)N(CCC(=O)NCc1ccco1)C(=O)CO2`, the Potency entry was “inactive”. Take `O=C(CCl)Nc1cccc(S(=O)(=O)NC2=NCCC2)c1`: the Potency is 1.26 µM (active). For the compound `O=C(Nc1ccc(N2CCOCC2)c(Cl)c1)c1cc2ccccc2o1`, the Potency is 2.51 µM (active). As for `O=C(Nc1ccc(N2CCN(C(=O)c3cccs3)CC2)cc1)c1ccc([N+](=O)[O-])o1`, the Potency was 3.55 µM (active). In the case of `Cc1cccc2cc3c(nc12)SC(=NCC1CCCO1)N(Cc1ccco1)C3` (stereo unspecified), the Potency was 1.78 µM (active). As to `O=c1c(Cl)c(Cl)cnn1Cc1nnc(-c2ccc(Cl)cc2)o1`, the Potency is 14.1 µM (active). As for `O=C(/C=C/c1ccccc1)/C=C/c1ccccc1`, the Potency is 11.2 µM (active).

As for `CC1CCN(C(=O)Cn2c(=O)oc3cc(S(=O)(=O)N4CCCCC4)ccc32)CC1`, the Potency was 15.8 µM (active). As for `O=S(=O)(c1ccc(Cl)c(NC(=S)N/N=C/c2ccc(O)cc2)c1)N1CCOCC1`, the Potency is 11.2 µM (active). For `c1ccc2c(c1)Nc1cc3ccccc3cc1S2`, the Potency is 5.01 µM (active). The same measure for `O=C(C[n+]1cccc(CNC(=O)c2ccc(OC(F)F)cc2)c1)Nc1ccc(SC(F)F)cc1`: 5.62 µM (active); for `Cc1cccc(NC(=O)Cc2coc3ccc4ccccc4c23)n1`: 12.6 µM (active); for `O=C(NC1CCCC1)c1ccc([N+](=O)[O-])s1`: 14.1 µM (active). The same measure for `NC(=O)C1CCN(CC(=O)Nc2cccc(C(=O)Nc3cccc(C(F)(F)F)c3)c2)CC1`: 2 µM (active). As for `CCN1CCCC1CNC(=O)CS(=O)(=O)Cc1nc(-c2ccccc2C)oc1C` (stereo unspecified), the Potency was 11.2 µM (active). As for `N#C/C(=C\c1ccccn1)c1ccccn1`, the Potency is 11.2 µM (active). In the case of `Cc1ccc(C)c(/C=C/C(=O)c2ccccc(=O)c2O)c1`, the Potency was 14.1 µM (active).

Take `O=C(NC1CC1)C1=C[C@@H](C2CCCCC2)C[C@@H](OCc2ccc(CO)cc2)O1`: the Potency was 12.6 µM (active).

Consider `O=C(NC1CCC1)C1CCC(=O)N(Cc2ccccc2F)C1` (stereo unspecified), for which the Potency entry is “inactive”.

With `CCCSCCCNC(=O)c1ccccc1NC(=O)C1=CSCCO1`, the Potency is 12.6 µM (active).

As for `COc1ccc(N2CCN(C3CCCN(Cc4ccc(F)cc4)C3)CC2)cc1` (stereo unspecified), the Potency is 11.2 µM (active).

In the case of `CC1C/C(=C/c2ccncc2)C(=O)/C(=C/c2ccncc2)C1` (stereo unspecified), the Potency was 3.98 µM (active).

Take `Cc1onc(-c2ccccc2Cl)c1C(=O)N1CC(C)CC(C)C1` (stereo unspecified): the Potency entry was “inactive”. As to `COc1ccc(C(C)(C)C)cc1NC(=O)c1[nH]c(C)c(C(C)=O)c1C`, the Potency was 7.94 µM (active). For `Cc1ccc(NC(=O)/C(=C\c2ccc([N+](=O)[O-])cc2)NC(=O)c2ccccc2)cc1`, the Potency was 10 µM (active). `COc1ccc(/C=C/C(=O)NC(=S)NN2CCCCC2c2cccnc2)cc1` (stereo unspecified): the Potency is 12.6 µM (active). In the case of `CCCCN(CCCNC(=O)c1ccc(CS(=O)(=O)c2ccc(OC)cc2)o1)Cc1ccccc1` it was 12.6 µM (active).

Regarding `COc1ccccc1N1CCN(C2CCCN(Cc3ccc(Cl)cc3)C2)CC1` (stereo unspecified), the Potency was 6.31 µM (active). With `CC(C)(C)c1ccc(C(=O)Nc2sc3c(c2C(=O)O)CCC3)cc1`, the Potency was 11.2 µM (active). The same measure for `COc1ccc(C)cc1NC(=O)C(Sc1nnc(Nc2cc(C)ccc2OC)s1)c1ccccc1` (stereo unspecified): 14.1 µM (active); for `N#Cc1c(SCC(=O)Nc2ccc(C(F)(F)F)cc2)sc2c(O)cc(=O)[nH]c12`: 0.316 µM (active).

For `O=C(NCc1cccnc1)c1nc(-c2ccccc2)n(-c2ccccc2)n1`, the Potency result was “inactive”. For `Cc1ccccc1NC(=O)Cc1nnc(SCC(=O)NC2CCCCC2)n1C`, the Potency entry was “inactive”. In the case of `COc1ccc(NC(=O)c2cccc(NC(=O)c3ccccc3)c2)c(OC)c1` it was 11.2 µM (active); in that of `CC[N+](CC)(CC)CCCCOc1ccc2c(c1)C(=O)c1cc(OCCCC[N+](CC)(CC)CC)ccc1-2`, 0.0398 µM (active); in that of `C#CCn1c(S(=O)(=O)Cc2ccc(F)cc2)nc(-c2ccccc2)c1-c1ccccc1`, 14.1 µM (active). As to `N=C(N)c1ccc(OCCCCCOc2ccc(C(=N)N)cc2)cc1`, the Potency was 1 µM (active). For the compound `Cc1cccc(OCC(=O)NNc2c3ccccc3nc3ccccc23)c1`, the Potency was 11.2 µM (active). Take `Cc1ccnc(NCc2cccc3ccccc23)c1`: the Potency is 12.6 µM (active). Turning to `CO[C@H](C(=O)[C@@H](O)[C@@H](C)O)C1Cc2cc3cc(O[C@H]4C[C@@H](O[C@H]5C[C@@H](O)[C@H](O)[C@@H](C)O5)[C@@H](O)[C@@H](C)O4)c(C)c(O)c3c(O)c2C(=O)[C@H]1O[C@H]1C[C@@H](O[C@H]2C[C@@H](O[C@H]3C[C@](C)(O)[C@H](O)[C@@H](C)O3)[C@H](O)[C@@H](C)O2)[C@H](O)[C@@H](C)O1` (stereo partly specified), the Potency is 0.562 µM (active). With `Cc1cccc(NC(=O)CSc2nc3ccccc3nc2N2CCCC2)c1`, the Potency is 14.1 µM (active). As to `Cc1cccc(NC(=O)C(C)Sc2nc3ccccc3c(=O)n2CCCN2CCOCC2)c1` (stereo unspecified), the Potency was 12.6 µM (active). Consider `CCOC(=O)c1c(C)c(-c2ccccc2)n(CC(=O)NCCCN(CC)CC)c1C`, for which the Potency is 12.6 µM (active). The same measure for `COc1ccc(/C=C/C(=O)c2ccc(NS(=O)(=O)c3ccc(C)cc3)cc2)cc1O`: 7.94 µM (active). With `O=C(c1ccc(OC2CCN(Cc3ccccc3OC(F)F)CC2)cc1)N1CCCC1`, the Potency was 2.24 µM (active). On to `Cc1ccc(-n2c(Cl)c(Cl)nc(Cl)c2=O)cc1`, for which the Potency is 12.6 µM (active). With `CC[C@@H]1CC=C[C@H]2[C@H]1C(=O)N(Cc1ccccc1)[C@H]2c1ccoc1`, the Potency was 7.08 µM (active). As for `CCc1ccc(OCCNC(=O)c2ccccc2SCc2ccccc2)cc1`, the Potency is 14.1 µM (active). In the case of `COc1ccc(OC)c(CNC(=O)c2ccc(C)c(NC(=O)C3=C(C)OCCS3)c2)c1`, the Potency is 12.6 µM (active). In the case of `COc1ccc(CNC(=O)c2cc(S(=O)(=O)N3CCOCC3)cn2C)cc1` it was “inactive”; in that of `COc1ccc(CN(CCC(c2ccccc2)c2ccco2)C(=O)c2ccco2)cc1` (stereo unspecified), 10 µM (active); in that of `O=c1[nH]c(NCc2ccccc2)nc2c1CCC2`, “inactive”. On to `CCOc1ccc(Cl)cc1C1=CC(=O)C[C@H](c2ccc(OC)cc2)C1`, for which the Potency was 14.1 µM (active). For `COc1ccc2[nH]c3c(NCCC4=CCCCC4)ncnc3c2c1`, the Potency was 5.62 µM (active).

In the case of `Fc1cc2nc(-c3ccncc3)[nH]c2cc1F`, the Potency is 10 µM (active). Consider `CN(C)c1ccc(CN(C(=O)c2ccccc2Br)C2CCS(=O)(=O)C2)cc1` (stereo unspecified), for which the Potency was 14.1 µM (active). The same measure for `Cc1occc1C(=O)NC1CCCN(Cc2ccc(CC(C)C)cc2)C1` (stereo unspecified): 14.1 µM (active).

With `Cc1c(OC(C)C(=O)NCc2cccnc2)ccc2c3c(c(=O)oc12)CCCC3` (stereo unspecified), the Potency is 1.58 µM (active). Take `COc1ccccc1Nc1nnc(SCC(=O)Nc2nc(-c3ccc(F)cc3)cs2)s1`: the Potency is 11.2 µM (active). In the case of `CSc1c[n+]2c(n1C)CCC2` it was “inactive”; in that of `CC1=C(C(=O)NC2CC(C)(C)Cc3c2cnn3-c2ccc(C)cc2)OCCO1` (stereo unspecified), 12.6 µM (active); in that of `Cc1ccc(C(=O)C(C(=O)/C=C/c2ccccc2)=C2SCCCS2)cc1`, 14.1 µM (active). Turning to `CCOc1ccc(/C=C2\SC(=S)N(C(C(=O)O)c3ccccc3)C2=O)cc1OC` (stereo unspecified), the Potency result was “inactive”. In the case of `Cc1nn(C(C)C(=O)NCCCc2ccccc2)c(=O)c2nn(-c3ccccc3)c(C)c12` (stereo unspecified), the Potency was 12.6 µM (active). On to `COc1ccc(C(=O)NCCc2c[nH]c3ccccc23)cc1[N+](=O)[O-]`, for which the Potency result is “inactive”. The same measure for `O=C(NCc1ccc2c(c1)OCO2)c1nc(S(=O)(=O)Cc2ccccc2)ncc1Cl`: “inactive”.

As for `CC(NC(=O)Nc1ccc(Cl)cc1)c1ccc2c(c1)OCO2` (stereo unspecified), the Potency result was “inactive”. As to `Cc1ccc(S(=O)(=O)N2CCN(C(=O)c3cc(S(=O)(=O)N(C)C)ccc3N3CCCC3)CC2)c(C)c1`, the Potency is 12.6 µM (active).

For the compound `Cc1ccc(-c2csc3ncn(CC#N)c(=O)c23)cc1C`, the Potency result is “inactive”. As for `O=C1c2ccccc2C(=Nc2ccccc2)C1c1cccc(Br)c1` (stereo unspecified), the Potency was 3.98 µM (active). The same measure for `O=C1c2ccccc2-n2c1nc1ccccc1c2=O`: 0.708 µM (active); for `CCOC(=O)c1ccc(Nc2nc(=O)c3cccnc3s2)cc1`: “inactive”; for `O=C(NNC(=O)c1ccc(Br)s1)c1ccc(F)c(S(=O)(=O)N2CCOCC2)c1`: “inactive”. Turning to `O=C(c1ccc(Cl)cc1)C(CN1CCCC1)c1ccccc1` (stereo unspecified), the Potency is 10 µM (active).

On to `CCCNC(=O)c1ccc(S(=O)(=O)c2ccc(OC)cc2)c([N+](=O)[O-])c1`, for which the Potency was 7.94 µM (active).

For `O=C(Nc1cccc([N+](=O)[O-])c1)c1ccc2nsnc2c1`, the Potency entry is “inactive”. As for `CC(C)N1C/C(=C/c2ccsc2)C(=O)/C(=C/c2ccsc2)C1`, the Potency is 5.01 µM (active). The same measure for `Cn1cc([N+](=O)[O-])c(C(=O)Nc2ccn(C34CC5CC(CC(C5)C3)C4)n2)n1`: “inactive”. The same measure for `CCc1ccccc1Nc1nc(N)nc(COC(=O)CCNS(=O)(=O)c2ccccc2)n1`: 12.6 µM (active). On to `Cc1oc(-c2ccccc2Cl)nc1Cn1cccc1C1=NC(c2ccccc2)CO1` (stereo unspecified), for which the Potency is 12.6 µM (active). On to `CC1(C)Cc2c(ccc3ccccc23)C(c2cc3ccccc3oc2=O)=N1`, for which the Potency was 12.6 µM (active). `CC1=Nc2cc(C(=O)N3CCCC3)ccc2Sc2ccc(C)cc21`: the Potency is 5.62 µM (active). On to `O=C1CSC(c2cccnc2)N1CCc1ccccn1` (stereo unspecified), for which the Potency result is “inactive”.

`CCCc1cc(NCCCN2CCOCC2)n2c(nc3ccccc32)c1C#N`: the Potency was 8.91 µM (active). Consider `CCOc1ccc2c(c1)OC(c1ccccc1)(C(F)(F)F)NC2=O` (stereo unspecified), for which the Potency is 2 µM (active). For `O=C(O)CCCN1C(=O)/C(=C\C(Cl)=C\c2ccccc2)SC1=S`, the Potency was 14.1 µM (active). With `C[C@H]1[C@@H](OC(=O)CCC(=O)O)OC2OC3(C)CC[C@H]4[C@H](C)CC[C@@H]1[C@@]24OO3` (stereo partly specified), the Potency is 0.0398 µM (active). Consider `COC(=O)COc1ccc(S(=O)(=O)NCCC2=CCCCC2)cc1Cl`, for which the Potency entry is “inactive”.
